Inconclusive results are not listed. Where a call stands in place of a potency, no number is given. Where a structure was tested more than once in an assay, its records may differ in their call. A number with no mark means an inactive call. Activity calls are given as the source filed them. The call rests on the fitted dose curve; in most records, active means well fitted cell-killing curve with a large enough effect in the repeat runs; inconclusive means weak or mixed curves, or effect the other way; inactive means flat fitted curve, though single readings scatter.
Tests used:
[1] = cAMP Responsive Elements (CRE) small molecule antagonists, cell-based qHTS assay: qHTS cell viability counter screen (AID 2060913); further: nearly all actives have a fitted effect of over 40% in size
How it was run: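 Steps: cells plated and held 18 hrs at 37 C/5% CO2; compounds and NKH477 (0.25 uM final) added; 3 hrs incubation; reporter substrate read; CellTiter-Glo added to measure cytotoxicity by luminescence.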

[2] = cAMP Responsive Elements (CRE) small molecule agonists, cell-based qHTS assay: qHTS cell viability counter screen (AID 2060914); further: nearly all actives have a fitted effect of over 50% in size
How it was run: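 Luminescence read-out (CellTiter-Glo, 30 min RT) of ATP-based viability in CRE-bla HEK 293T cells, run in the same wells as the β-lactamase reporter assay after 3 h compound treatment at 37 °C.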
Potency means the concentration at half of the fitted maximal effect.

SMILES | Potency [1] | Potency [2] | viability change, negative = cytotoxic [1] | activity change, negative = cytotoxicity [2]
Cn1ccnc1 | inactive | inactive | – | –
COc1cc2c(cc1OC)C(=O)C(CC1CCN(Cc3ccccc3)CC1)C2 (centres undefined) | inactive | inactive | – | –
CN(C)C(=O)C1(N2CCCCC2)CCN(CC[C@@]2(c3ccc(Cl)c(Cl)c3)CN(C(=O)c3ccccc3)CCO2)CC1 | 64.1 µM (active) | – | – | –
C1N2CN3CN1CN(C2)C3 | inactive | inactive | – | –
CC(CO)(CO)[N+](=O)[O-] | inactive | inactive | – | –
CCCCCCOC(C)=O | inactive | inactive | – | –
CCCCCC[C@@H](O)C/C=C\CCCCCCCC(=O)OCC(O)CO (some centres undefined) | inactive | inactive | – | –
COc1ccc(C(=O)N2CCN(CC(=O)N3CCOCC3)CC2)cc1 | inactive | inactive | – | –
C=C(C)OC(C)=O | inactive | inactive | – | –
Cc1cccc(O)c1 | inactive | inactive | – | –
O=C(CO)[C@@H](O)[C@H](O)[C@@H](O)CO | inactive | inactive | – | –
CC(=O)OC(C)OC(=O)C(C)c1ccc(-c2ccccc2)c(F)c1 (centres undefined) | inactive | inactive | – | –
CCC(C)O (centres undefined) | inactive | inactive | – | –
CC/C=C\CCCCO | inactive | inactive | – | –
O=[Se](O)O | 61.2 µM (active) | 15.4 µM (active) | 6.01% [at 18.9 µM] | 25.7% [at 18.9 µM]
CC(=O)C1=C(C)[C@@H]2C[C@@]3(C1)[C@H](C)CC[C@H]3C2(C)C | inactive | inactive | – | –
CC1CCC2CC1C2(C)C (centres undefined) | inactive | inactive | – | –
Cc1cscn1 | inactive | inactive | – | –
N[C@H](C(=O)O)c1ccc(O)cc1 | – | – | 2.5% [at 18.9 µM] | -13.1% [at 18.9 µM]

From PubChem BioAssay (Tox21)
